Shown is part of a subset that was picked to be rich in hits.
TDP-43 rescue = inhibitors of TDP-43 toxicity in yeast; yeast TDP-43 toxicity rescue, BacTiter-Glo growth, 24 h; Potency, µM (titrated, usually from 46.1 µM), most hits filed as activators; actives 0.45% (n = 45,000); AID 1347073; active means well fitted activation curve with a large enough effect; further: 0% is about no effect; nearly all actives have a fitted effect of over 55% in size
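TDP-43-expressing yeast, pregrown in raffinose, seeded at OD600 0.02 in galactose medium with compound for 24 hr at 30 deg C. Growth read by BacTiter-Glo luminescence, so rescue of toxicity appears as activation.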
Active calls of the source: *. Potency means the concentration at half of the fitted maximal effect.

Screening COc1cc(C)ccc1S(=O)(=O)NC(=O)C1(C)CCN1C(=O)COc1ccc(Cl)cc1 (stereo unspecified) returned TDP-43 rescue inactive.
For Cn1cccc1C(=O)OCC(=O)NC(=O)c1ccc(Cl)cc1 the results were TDP-43 rescue inactive.
`Cc1ccc(NC(=S)c2nc3ccccc3[nH]2)c(C)c1` gave TDP-43 rescue 10µM*.
Screening O=C(CNC(=O)C1COc2ccccc2O1)N/N=C\c1cccc(O)c1 (stereo unspecified) returned TDP-43 rescue inactive.
`CCCCn1cnc2cc(NC(=O)c3cc(OC)c(OC)c(OC)c3)ccc21` gave TDP-43 rescue inactive.
Screening CN1CCN(S(=O)(=O)c2ccc(Sc3nnnn3-c3ccccc3)c([N+](=O)[O-])c2)CC1 returned TDP-43 rescue inactive.
Screening COc1ccc(-c2cc(C(=O)Nc3cccnc3)no2)cc1OC returned TDP-43 rescue inactive.
O=C(COc1c(F)c(F)c(C(F)(F)F)c(F)c1F)Nc1ccc(N2CCOCC2)c(Cl)c1 was read as TDP-43 rescue 13µM*.
O=C(COC(=O)CN1C(=O)NC2(CCCC2)C1=O)NCc1ccc(Cl)cc1Cl was read as TDP-43 rescue inactive.
`O=C(NCc1cccc(Cl)c1)c1ccc(-c2ccc(F)c(F)c2)c2ccoc12` gave TDP-43 rescue inactive.
COC(=O)c1ccc(N2C(=O)CC(N3CCOCC3)C2=O)cc1 (stereo unspecified) was read as TDP-43 rescue 16µM*.
O=C(COC(=O)CSc1ccc2ccccc2c1Br)NC1CC1 was read as TDP-43 rescue 22µM*.
For CCOc1cc(C2C(C(=O)c3ccco3)=C(O)C(=O)N2CC2CCCO2)ccc1O (stereo unspecified) the results were TDP-43 rescue inactive.
`COc1cc(C(O)c2nc(-c3ccc(N(C)C)cc3)cs2)ccc1F` (stereo unspecified) gave TDP-43 rescue inactive.
For CCCCN(CCCC)CC(O)COc1ccc(Br)cc1 (stereo unspecified) the results were TDP-43 rescue inactive.
Screening CCN(C(=O)CN1C(=O)c2ccccc2Sc2ccc(C(=O)OC)cc21)c1cccc(C)c1 returned TDP-43 rescue inactive.
Screening O=[N+]([O-])c1cccc(/C=N/n2cnnc2)c1 returned TDP-43 rescue inactive.
For CC1CCCN(C(=O)COc2ccc(-c3ccccc3)cc2)C1 (stereo unspecified) the results were TDP-43 rescue 11µM*.
CCc1ccccc1Nc1nc(N)nc(COC(=O)CCC(=O)c2ccc(F)cc2)n1 was read as TDP-43 rescue inactive.
For COc1ccccc1-c1ccc2c(c1)C(C)(Cc1ccc(Cl)c(Cl)c1)C(=O)N2 (stereo unspecified) the results were TDP-43 rescue inactive.
For COc1cc(C(=O)OCC2CC(c3ccccc3)=NO2)cc(OC)c1OC (stereo unspecified) the results were TDP-43 rescue inactive.
For COC(=O)c1cc(C(=O)Nc2ccc(Cl)cn2)cc([N+](=O)[O-])c1 the results were TDP-43 rescue inactive.
`COc1ccccc1CN(C)C(=O)C(NC(=O)Cc1cccc2ccccc12)C(C)C` (stereo unspecified) gave TDP-43 rescue inactive.
For O=C(NC(=S)Nc1cccc2cnccc12)c1ccccc1 the results were TDP-43 rescue inactive.
Screening CCN1CCN(C(=O)c2ccc3c(=O)n(CCc4ccccc4)c(=O)[nH]c3c2)CC1 returned TDP-43 rescue inactive.
For N#Cc1ccc(COC(=O)c2cnc3ccccc3n2)cc1 the results were TDP-43 rescue inactive.
`COc1ccc(OCCNC(=O)C2(C)CCN2Cc2ccc3ccccc3c2)cc1` (stereo unspecified) gave TDP-43 rescue inactive.
`CN(C)S(=O)(=O)N1CCC(Oc2cccc(C(=O)NCCC3=CCCCC3)c2)CC1` gave TDP-43 rescue inactive.
For COc1cc(Cl)cc(/C=C/c2ccc3ccccc3n2)c1OC(C)=O the results were TDP-43 rescue 13µM*.
`Cc1ccc(NC(=O)c2ccc([N+](=O)[O-])s2)cc1S(=O)(=O)N1CCOCC1` gave TDP-43 rescue inactive.
For COc1ccc(-c2onc(C)c2-c2ccc(C(=O)OC(C)C)o2)c(O)c1 the results were TDP-43 rescue 16µM*.
Screening COc1ccc(-c2nc(CNS(=O)(=O)c3ccc(C)cc3)cs2)cc1 returned TDP-43 rescue inactive.
Screening CCNC(=O)NC(=O)C(C)N1C(=O)NC(c2ccccc2)(c2ccccc2)C1=O (stereo unspecified) returned TDP-43 rescue inactive.
Screening COc1ccc(C(C(=O)NCC2CCCO2)N(C(=O)CNC(=O)c2cccs2)c2ccc(C)cc2)cc1OC (stereo unspecified) returned TDP-43 rescue inactive.
O=C(NC(=S)Nc1ccccc1)c1ccc(-c2ccccc2)cc1 was read as TDP-43 rescue inactive.
CC(=O)c1ccc(S(=O)(=O)N2CCN(C)CC2)cc1 was read as TDP-43 rescue inactive.
`CCCCC1(C)NC(=O)N(CC(=O)Nc2ccc(Cl)cc2C)C1=O` (stereo unspecified) gave TDP-43 rescue inactive.
CC(C)(C)Nc1nc(-c2ccc3c(c2)CCN3C(=O)C2CC2)cs1 was read as TDP-43 rescue inactive.
Cc1ccc(CN2C(=O)C(O)(CC(=O)c3ccc(C)cc3)c3ccccc32)cc1 (stereo unspecified) was read as TDP-43 rescue inactive.
Screening COc1c(OC(C)=O)ccc(/C=C/c2ccc3cccc(OCc4ccccc4)c3n2)c1[N+](=O)[O-] returned TDP-43 rescue inactive.
CC(C1CC2CCC1C2)N1CC(O)=C(c2nc3ccccc3[nH]2)C1=N (stereo unspecified) was read as TDP-43 rescue inactive.
`N#C/C(=C/c1ccc(N2CCOCC2)o1)c1ccc(Br)cc1` gave TDP-43 rescue 14µM*.
Cc1ccc(C(=O)N2CCN(S(=O)(=O)c3cc(Br)ccc3Br)CC2)o1 was read as TDP-43 rescue 14µM*.
For CC(C)Oc1ccc(CNC(=O)c2ccc3c(c2)N(Cc2ccc(F)cc2)CCS3)cc1 the results were TDP-43 rescue inactive.
`O=C(N/N=C/c1ccccn1)NC12CC3CC(CC(C3)C1)C2` gave TDP-43 rescue inactive.
O=C(NCC1CCOCC1)c1cccc2c(-c3cccnc3)coc12 was read as TDP-43 rescue inactive.
COc1ccc(-c2onc(C)c2-c2cnn(-c3ccccc3)c2)c(O)c1C was read as TDP-43 rescue inactive.
For CCc1nn(CC(=O)N2CCCCC2)c(=O)c2cc3sc(C)cc3n12 the results were TDP-43 rescue inactive.
For O=C(Nc1cccc(Cl)c1)c1cccc(N2C(=O)C3CC=CCC3C2=O)c1 (stereo unspecified) the results were TDP-43 rescue inactive.
For O=C(O)c1ccccc1CSc1nc2ccccc2n1Cc1ccccc1C(=O)O the results were TDP-43 rescue inactive.
`O=S(=O)(NCCc1csc(-c2ccccc2)n1)c1ccc2c(c1)OCCO2` gave TDP-43 rescue 18µM*.
CC1(c2cccc(Br)c2)NC(=O)N(CC(=O)Nc2ccc(F)cc2)C1=O (stereo unspecified) was read as TDP-43 rescue inactive.
Screening O=C(N/N=C\c1cccc([N+](=O)[O-])c1O)C1COc2ccccc2O1 (stereo unspecified) returned TDP-43 rescue 10µM*.
CCOC(=O)C1CCN(C(=O)CNC(=O)c2nn(-c3ccc(OC)c(OC)c3)c(=O)c3ccccc23)CC1 was read as TDP-43 rescue inactive.
`NC(=O)c1cc(C(=O)c2cccc(Cl)c2Cl)c[nH]1` gave TDP-43 rescue inactive.
For Cc1ccc(S(=O)(=O)c2nnn3c2nc(NC2CCCCC2)c2sccc23)cc1C the results were TDP-43 rescue inactive.
Screening COc1ccc(C2CC(c3cccs3)=NN2C(=O)c2ccc(Br)o2)cc1 (stereo unspecified) returned TDP-43 rescue inactive.

Assay outcomes from PubChem.
